The list is not random: actives were taken first. Their share in the collection is about 1.9%.
S1P2 agonist: agonists of human S1P2 receptor; O95136; S1P2-expressing cell line, agonist reporter read-out; activation, % at 4.5 µM; hit rate 0.46% among 97,000; AID 729; in the data active means activation above about 16%;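 further: 0% = vehicle low control and 100% = maximal reference agonist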
Target sequence (O95136 whole entry, looked up): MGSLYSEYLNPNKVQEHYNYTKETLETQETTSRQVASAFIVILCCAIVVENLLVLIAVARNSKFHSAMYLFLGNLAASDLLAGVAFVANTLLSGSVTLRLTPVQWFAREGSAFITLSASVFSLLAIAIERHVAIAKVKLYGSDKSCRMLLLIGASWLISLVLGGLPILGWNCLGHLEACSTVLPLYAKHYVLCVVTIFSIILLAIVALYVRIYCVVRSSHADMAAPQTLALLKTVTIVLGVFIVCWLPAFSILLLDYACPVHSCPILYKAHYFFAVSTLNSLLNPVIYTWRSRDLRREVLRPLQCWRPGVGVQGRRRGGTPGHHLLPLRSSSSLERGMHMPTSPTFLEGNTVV
GALR2 agonist: agonists of human galanin receptor 2 (GALR2). O43603. GALR2-expressing cells, agonist activation read-out. activation, % (test concentration not listed). hit rate 0.48% among 140,000; in the data active means activation above about 5%, passing the limit was not always enough;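 further: 0% = vehicle buffer wells and 100% = reference agonist at full effect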
Target sequence (O43603 whole entry, looked up): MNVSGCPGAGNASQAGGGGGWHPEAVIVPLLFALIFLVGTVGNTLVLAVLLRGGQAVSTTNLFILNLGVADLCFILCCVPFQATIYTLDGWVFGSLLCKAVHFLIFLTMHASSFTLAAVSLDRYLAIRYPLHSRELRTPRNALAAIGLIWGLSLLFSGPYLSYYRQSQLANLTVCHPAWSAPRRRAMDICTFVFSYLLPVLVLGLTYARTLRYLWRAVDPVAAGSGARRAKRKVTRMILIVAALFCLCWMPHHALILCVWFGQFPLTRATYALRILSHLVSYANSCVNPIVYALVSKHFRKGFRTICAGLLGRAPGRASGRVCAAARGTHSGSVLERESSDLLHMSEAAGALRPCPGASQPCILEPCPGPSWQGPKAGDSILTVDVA
FAK blocker: blocks human focal adhesion kinase activity; Q05397; biochemical FAK kinase activity assay; inhibition, %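 (tested at 7 µM)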; hit rate 0.84% among 97,000; AID 727; in the data active means inhibition above about 19%;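 further: 0% = DMSO and 100% = reference compound high control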
SDO1 yeast rescue: sdo1-depleted yeast growth rescue | S. cerevisiae sdo1-depleted JHY4D growth rescue, OD600 30 h; hits give high values; pdr5 snq2 efflux-pump mutant strain | z-score at 10 µM | hit rate 0.21% among 140,000 | AID 817;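 active means z-score above 3 at both the 24 hr and the 30 hr optical density reads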;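 further: z-score against mean and SD of all compound wells on the same plate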
GALR2 blocker: antagonists of human galanin receptor 2 (GALR2). O43603. GALR2-expressing cells, antagonist mode. inhibition, % at 4 µM. hit rate 0.39% among 140,000. AID 828;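 further: cells stimulated with galanin 1-16 at roughly its EC80; 0% = agonist challenge control and 100% = basal control without agonist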
S1P2 antag: blocks the human S1P2 receptor | cell-based S1P2 antagonist assay, inhibition at 5 uM | inhibition, % at 5 µM | hit rate 0.21% among 97,000; in the data active means inhibition above about 45%;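 further: CRE beta-lactamase reporter cells expressing human S1P2 stimulated with S1P; 0% = agonist at EC80 alone and 100% = agonist plus reference antagonist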
GALR2 blk conf: GALR2 (human) antagonism confirmed; shares compounds with GALR2 blocker; GALR2-expressing cells, antagonist mode, inhibition; inhibition, % at 4 µM; hit rate 60% among 480;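 further: cells stimulated with galanin at about its EC80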
BLA inhib ctr: beta-lactamase inhibition, GALR2 counterscreen; AID 867; inhibition, % at 4.2 µM; shares compounds with GALR2 blocker; CHO NFAT-BLA reporter, beta-lactamase FRET, thapsigargin-stimulated; hit rate 36% among 480;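 active means inhibition above the mean inhibition across tested compounds plus 3 SD, cut at about 27% in these data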;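 further: 0% = 500 nM thapsigargin stimulated wells and 100% = unstimulated BSA only wells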
* marks the source's active call; other numbers are inactive results; / = no result shown; [ ] = another dose, or the depositor's remark. Unless noted, no stated cut-off is given here; in the data, active means inhibition above about 27%; inactive means the rest.

SMILES | S1P2 agonist | GALR2 agonist | FAK blocker | SDO1 yeast rescue | GALR2 blocker | S1P2 antag | GALR2 blk conf | BLA inhib ctr
OCCSc1nc(-c2cccnc2)nc2ccccc12 | 0.3 | -0.1 | 9.8 | -1.33 | -2.3 | -2.7 | / | /
COC(=O)c1ccc(COc2ccccc2/C=C(\C#N)C(=O)Nc2c(C)cccc2C)cc1 | / | 1.4 | / | -0.75 | 18.8 | / | / | /
N#Cc1c(SCc2cccc(Cl)c2)sc(C(=O)c2ccccc2)c1N | -6.7 | -1.7 | 2.0 | 0.43 | 8.0 | -26.8 | / | /
COc1ccc(-c2nnc(SCc3nc4ccccc4s3)n2C(C)C)cc1 | -3.4 | -2.6 | -2.0 | -0.89 | 28.6* | -6.2 | 1.8 | 4.9
Cc1ccc(-n2[nH]c(C)c(/C=N/c3ccccn3)c2=O)cc1 | -4.6 | -0.2 | -0.8 | 0.68 | 0.7 | 11.4 | / | /
COc1ccc(CC(=O)Nc2cccc(S(=O)(=O)N3CCCCCC3)c2)cc1OC | / | -0.8 | / | 0.08 | 27.6* | / | 16.0 | 9.0
Cc1sc2ncnc(NCC3COc4ccccc4O3)c2c1C (stereo not given) | / | -0.3 | / | -1.01 | 38.6* | / | 45.6* | 10.7
O=C(NC(=S)Nc1nc2ccccc2s1)c1cccs1 | / | -1.6 | / | -0.77 | 18.7 | / | / | /
CCOC(=O)c1c(C)nc2sc(C(=O)Nc3ccc(C(C)=O)cc3)c(N)c2c1-c1ccc(OC)cc1 | -7.5 | 1.9 | 0.8 | -0.35 | 29.8* | 26.5 | 20.5 | 37.5*
CN(C(=O)Nc1ccccc1)C1CCS(=O)(=O)C1 (stereo not given) | -4.1 | -1.0 | -1.5 | 0.65 | -6.7 | -2.0 | / | /
CCN1C(=O)C(C)S/C1=N\S(=O)(=O)c1ccc(Cl)s1 (stereo not given) | -12.2 | 0.2 | -4.2 | -0.15 | 12.5 | 15.0 | / | /
CCOC(=O)CSc1nc(C)cc(=O)[nH]1 | -10.6 | -2.8 | -0.9 | 0.3 | 32.1* | -2.8 | 3.9 | -6.0
Cc1ccc(NC(=O)CC(O)(C(F)(F)F)C(F)(F)F)c(Br)c1 | -8.6 | -4.1 | -1.0 | -0.29 | 27.7* | -2.3 | 10.2 | 5.2
Cc1cc(/C=N/n2cnnc2)c(C)n1-c1ccc(OCc2ccc(Cl)cc2Cl)cc1 | -5.6 | 0.2 | 0.2 | -2.26 | 28.6* | 73.8* | 44.6* | 22.1
C=CCNC(=O)C1CC1(c1ccccc1)c1ccccc1 (stereo not given) | / | -0.1 | / | 0.21 | -8.9 | / | / | /
S=C(Nc1cccc(Cl)c1)Nc1cccc2cnccc12 | / | -0.8 | / | 1.04 | 30.0* | / | 21.6 | 10.6
O=C(/C=C/c1ccc(Cl)cc1)NC(=S)Nc1ccc(NC(=O)c2ccco2)cc1 | / | -2.2 | / | -1.12 | 46.4* | / | 53.0* | 23.4
CCOC(=O)c1ccc(NC(=O)Cn2ncc(Cl)c(Cl)c2=O)cc1 | / | -0.2 | / | -1.25 | 82.4* | / | 67.0* | 48.1*
CCCOC(=O)c1ccc(-c2ccc(C=O)o2)cc1 | / | -0.3 | / | 0.7 | 0.2 | / | / | /
C(=N\Nc1nc2ccccc2[nH]1)/c1cccs1 | -4.4 | -2.6 | 8.4 | 0.13 | 28.8* | 15.0 | 26.6 | 12.6
O=c1c(Cl)c(NCc2ccccc2)cnn1C12CC3CC(CC(C3)C1)C2 | / | 0.1 | / | -0.85 | 1.4 | / | / | /
CCc1ccccc1NC(=O)CN(C)C(=O)Cn1ncc(Cl)c(Cl)c1=O | / | -1.7 | / | 1.27 | 77.7* | / | 75.0* | 23.2
CCCc1ccc(-c2cc(C(=O)Nc3ccc([N+](=O)[O-])cn3)c3ccccc3n2)cc1 | / | -0.2 | / | -0.36 | -10.6 | / | / | /
O=C(C1=NN(c2ccccc2)C2C(=O)N(c3ccccc3Cl)C(=O)C12)c1ccccc1 (stereo not given) | / | -0.7 | / | -1.96 | 28.6* | / | 24.6 | 41.9*
CCC1(CC)Cc2ccccc2C(Nc2c(C)n(C)n(-c3ccccc3)c2=O)=N1 | -1.9 | -0.5 | -0.8 | 0.26 | -12.3 | 8.7 | / | /
SMILES | S1P2 agonist | GALR2 agonist | FAK blocker | SDO1 yeast rescue | GALR2 blocker | S1P2 antag | GALR2 blk conf | BLA inhib ctr
Cc1ccc(S(=O)(=O)N[C@H](C(=O)Oc2ccc3c(C(F)(F)F)cc(=O)oc3c2)c2ccccc2)cc1 | -7.9 | -1.1 | 5.2 | 0.92 | 43.9* | 57.8* | 21.9 | 36.1*
C=CCn1cc(/C=N/Nc2nc3ccccc3[nH]2)c2ccccc21 | / | -0.7 | / | -1.61 | 28.1* | / | 29.0* | 10.8
N#CC(C#N)=C1C=CC=CN1/C(=C\c1ccco1)C(=O)c1ccccc1 | / | 0.5 | / | -0.88 | 54.9* | / | 79.4* | 83.1*
O=C(Nc1ccc(Cl)cc1)C1CCCN(S(=O)(=O)c2cnc[nH]2)C1 (stereo not given) | -6.8 | -1.2 | -7.2 | 0.28 | 0.5 | 3.3 | / | /
CCN(CC)c1ccc2cc(-c3nc(-c4ccc(OC)cc4)cs3)c(=O)oc2c1 | / | -4.0 | / | 0.16 | 78.1* | / | 75.3* | 85.0*
COc1ccc2c(=O)c3c(=O)n(Cc4ccco4)c(-c4ccco4)nc3oc2c1 | -1.8 | 1.6 | 9.8 | -1.02 | -6.7 | -4.6 | / | /
CN(C)CCN(C)Cc1ccccc1Sc1cccc2ccccc12 | / | 0.4 | / | -0.25 | -6.2 | / | / | /
O=C(Cn1ncc(Cl)c(Cl)c1=O)N1CCN(S(=O)(=O)c2ccc3ccccc3c2)CC1 | / | -1.2 | / | -0.13 | 29.1* | / | 55.8* | 2.4
COc1ccc2[nH]c3c(NCc4ccco4)ncnc3c2c1 | -9.8 | -2.4 | 17.7 | -0.12 | 28.1* | -3.9 | 22.6 | 8.1
Cc1cccnc1Nc1nc(-c2ccccn2)cs1 | 0.0 | -1.2 | 1.3 | -2.68 | 27.4* | 11.6 | 50.7* | 31.2*
Cc1nn(-c2ccccc2)c(Cl)c1CN(C(=O)CCl)c1cccc2ccccc12 | / | 0.0 | / | -1.04 | 7.7 | / | / | /
COc1cccc(Cn2c(NCc3ccco3)nc3c2c(=O)n(C)c(=O)n3C)c1 | / | -0.9 | / | 0.72 | 27.5* | / | 19.2 | 3.3
Oc1c(Cl)cccc1C=Nc1cc(C(F)(F)F)ccc1N1CCCC1 | -3.6 | -1.9 | -2.9 | -0.03 | 31.9* | 8.4 | 15.6 | 16.9
COc1ccc(COc2ccsc2C(=O)Nc2ccc(Cl)cc2)cc1 | -0.3 | -1.1 | 6.8 | -1.72 | 51.7* | -7.3 | 14.8 | 20.8
CC(C)(C)c1ccc(OCCNC(=O)c2ncn[nH]2)cc1 | -2.7 | -0.8 | 0.4 | -0.96 | 30.6* | -3.2 | 5.2 | 7.5
CCC1=Nc2cc(C(=O)NCc3ccco3)ccc2Sc2ccc(C)cc21 | / | 1.3 | / | -1.29 | 30.8* | / | 10.5 | 17.9
CCOc1ccc(/C=C/C(=O)c2cc(Br)ccc(=O)c2O)cc1 | / | 0.6 | / | 12.2 | -8.6 | / | / | /
Cc1cc(C)c[n+](-c2nc([O-])sc2C=O)c1 | -8.0 | -0.2 | -5.2 | 0.36 | -0.4 | 3.5 | / | /
COc1ccccc1OC(C)C(=O)Nc1nc(-c2ccc(S(=O)(=O)N3CCOCC3)cc2)cs1 (stereo not given) | -8.2 | -3.4 | 2.9 | -0.7 | 1.3 | 9.1 | / | /
O=C(NC(Nc1nc2ccc([N+](=O)[O-])cc2s1)(C(F)(F)F)C(F)(F)F)c1ccccc1Cl | / | -2.5 | / | -1.93 | 96.5* | / | 94.2* | 91.0*
CCN1C(=O)S/C(=C/c2cn(C)c3ccccc23)C1=O | / | -2.3 | / | -1.09 | 11.9 | / | / | /
CC(NC(=O)Nc1nnc(C(F)(F)F)s1)(C(F)(F)F)C(F)(F)F | -2.5 | -2.1 | -3.8 | -0.76 | 38.1* | 24.7 | 22.2 | 8.0

High-throughput results as filed in PubChem BioAssay.
